USP30 inh = inhibitors of human USP30 deubiquitinase; purified USP30, Ub-rhodamine cleavage fluorescence; inhibition, % at 25 µM; 47,000 compounds, 5.3% hits
USP28 inh = inhibitors of human USP28 deubiquitinase; purified USP28, Ub-rhodamine cleavage fluorescence, 30 min; inhibition, % at 25 µM; 47,000 compounds, 3% hits
Target sequence (Q96RU2 whole entry, looked up): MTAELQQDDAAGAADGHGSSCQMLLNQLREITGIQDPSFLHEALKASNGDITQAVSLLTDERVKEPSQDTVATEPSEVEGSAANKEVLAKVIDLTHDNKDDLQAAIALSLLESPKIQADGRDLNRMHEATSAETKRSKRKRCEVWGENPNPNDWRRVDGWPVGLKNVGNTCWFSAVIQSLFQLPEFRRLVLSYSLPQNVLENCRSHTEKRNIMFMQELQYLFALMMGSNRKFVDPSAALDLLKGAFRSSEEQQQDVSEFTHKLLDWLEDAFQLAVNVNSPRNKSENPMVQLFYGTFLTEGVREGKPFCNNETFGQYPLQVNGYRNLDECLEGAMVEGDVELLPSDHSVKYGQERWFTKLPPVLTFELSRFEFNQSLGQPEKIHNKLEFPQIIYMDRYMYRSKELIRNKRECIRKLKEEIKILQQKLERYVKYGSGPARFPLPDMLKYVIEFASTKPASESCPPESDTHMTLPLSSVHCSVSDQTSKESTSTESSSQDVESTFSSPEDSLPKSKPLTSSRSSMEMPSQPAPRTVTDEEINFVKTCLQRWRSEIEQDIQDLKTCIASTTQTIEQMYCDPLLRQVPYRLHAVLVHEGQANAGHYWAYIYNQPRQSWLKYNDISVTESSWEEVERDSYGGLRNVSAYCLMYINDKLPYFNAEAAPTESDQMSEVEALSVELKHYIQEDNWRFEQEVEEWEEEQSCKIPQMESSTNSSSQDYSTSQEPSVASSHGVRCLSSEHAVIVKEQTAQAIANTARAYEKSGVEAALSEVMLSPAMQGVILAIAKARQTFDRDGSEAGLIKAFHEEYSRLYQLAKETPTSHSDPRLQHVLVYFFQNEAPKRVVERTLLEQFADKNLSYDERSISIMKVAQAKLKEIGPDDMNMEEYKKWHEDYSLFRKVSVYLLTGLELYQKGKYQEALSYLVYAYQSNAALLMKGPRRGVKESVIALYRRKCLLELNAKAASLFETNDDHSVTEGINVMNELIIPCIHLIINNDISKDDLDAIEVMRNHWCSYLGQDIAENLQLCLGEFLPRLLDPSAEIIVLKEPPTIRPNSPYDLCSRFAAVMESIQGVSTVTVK
* = called active by the depositor; i = inactive. Most compounds without a hit are left out; they make up all but 7% or so of the library. Rule as the data show it: active = inhibition above about 30%; inactive = the rest.

SMILES	USP30 inh	USP28 inh
Cn1c(CNS(=O)(=O)c2ccc(Br)cc2)nnc1SCc1ccc(Cl)c(Cl)c1	35.4*	40.8*
COc1ccc(C(=O)OCC(=O)N2CCC(Cc3ccccc3)CC2)cc1[N+](=O)[O-]	46.5*	36.1*
CC1(C)Cc2c(sc3nc(SCc4ccccc4)nc(SCC(=O)NCc4ccccc4)c23)CO1	-59.6	-16.0
COc1ccc2c(c1)C/C(=C/c1ccc(Cl)cc1)CC2=O	9.3	13.8
O=C(O)c1sccc1OCc1cccc(C(F)(F)F)c1	7.7	1.2
CN1CCC(C(=O)N2CCCC(c3cccc(-c4ccccc4F)n3)C2)CC1 (stereo not given)	18.6	20.2
COc1ccc(Cl)cc1-n1nnc(C(=O)N2CCc3ccccc3C2)c1C	83.1*	32.6*
O=c1cc(-c2cncc(-c3cc4ccccc4o3)c2)nc(-c2ccccc2)[nH]1	6.9	-2.2
Cn1c(C(=O)O)c(CNCCC2=CCCCC2)c2ccccc21	-14.4	-19.8
COc1cccc(NC(=O)CSc2nnc(-c3ccc(OC)c(OC)c3)c(-c3ccc(OC)c(OC)c3)n2)c1	-21.8	-15.2
COc1ccccc1CNC(=O)c1cccc2cccnc12	21.5	24.0
COc1ccc(C(=O)Nc2ccc3c(c2)N(C(=O)C2CC2)CCC3)cc1OC	21.6	33.2*
COc1ccc2cc3c(nc2c1)OC(=O)N(Cc1ccc(F)cc1)C3	15.1	-0.6
O=C(CCCn1c(=O)[nH]c2ccccc2c1=O)N1CCC(Cc2ccccc2)CC1	11.0	5.6
Cc1ccc(N2C(=O)CCC2(C)C(=O)NC2CCCC2)cc1 (stereo not given)	2.7	6.2
O=C(NC1CC1)N1CCOC2(CCCN(c3cnccn3)C2)C1 (stereo not given)	-0.1	-4.0
COc1ccc(N(CC(=O)NCCc2ccc(S(N)(=O)=O)cc2)S(=O)(=O)c2c(C)noc2C)cc1	-88.3	3.9
O=C(Cc1nnc(-c2cnccn2)o1)NCc1ccc(Cl)cc1	-2.4	-3.9
O=C(COC(=O)c1ccc2c(=O)n3c(nc2c1)CCCCC3)c1ccc2c(c1)OCCO2	-2.4	19.2
c1ccc(-c2cc(-c3csc(-c4ccc5c(c4)OCCO5)n3)on2)cc1	35.3*	24.3
Cc1ccc(CNC(=O)c2ccc(N3C(=O)[C@@H]4Cc5ccccc5CN4C3=O)cc2)cc1	48.9*	11.4
Cc1nc(-c2ncc[nH]2)cc(C2CCN(C(=O)C3CCC3)CC2)n1	4.6	-0.9
CC1(C)Cc2c(c(-c3ccccc3)nc3sc4c(SCc5ccccc5Cl)ncnc4c23)CO1	0.2	3.7
O=C(Nc1ccccc1)N1CCN(Cc2nc3ccc(Cl)cc3o2)CC1	6.1	0.0
Cc1[nH]n(-c2ccccc2)c(=O)c1Sc1ccccc1[N+](=O)[O-]	8.5	3.7
SMILES	USP30 inh	USP28 inh
COc1ccc(Cl)cc1NC(=O)C1[C@@H]2C(=O)N(Cc3ccc4c(c3)OCO4)C(=O)[C@@H]2[C@H]2c3ccccc3C=CN12 (stereo not given in full)	-99.3	45.2*
Cc1cc(OCC(=O)Nc2ccccc2)nc(N2CCCC(C)C2)n1 (stereo not given)	13.9	2.2
O=C(/C=C/c1cccc([N+](=O)[O-])c1)Nc1nc2n(n1)C(c1ccccc1)CC(=O)N2 (stereo not given)	37.6*	28.7
CS(=O)(=O)c1cnc(N2CCCC2)nc1C1CCN(C(=O)c2cnccn2)CC1	23.8	-7.1
CC1=C(CO)C(=O)O[C@@H]([C@@H](C)[C@H]2CC[C@H]3[C@@H]4C[C@H]5O[C@]56[C@@H](O)C=CC(=O)[C@]6(C)[C@H]4CC[C@]23C)C1	83.0*	44.2*
Cc1cccc(C)c1NC(=O)Cn1c(=O)n(CCCCC(=O)NCc2ccc3c(c2)OCO3)c(=O)c2ccccc21	66.8*	32.1*
Cc1[nH]nc(NC(=O)C2COc3ccccc3O2)c1-c1ccccc1 (stereo not given)	24.6	52.9*
COc1ccc(CCNC(=O)Cn2c(=O)c3sccc3n(Cc3cccc([N+](=O)[O-])c3)c2=O)cc1OC	44.5*	10.6
CC1NC(=O)CNC1=O (stereo not given)	29.9	-0.1
COc1ccc(Cl)cc1NC(=O)C1C2C(=O)N(c3ccc4c(c3)OCO4)C(=O)C2C2c3ccccc3C=CN12 (stereo not given)	i	-11.3
COc1ccc(CCNC(=O)CN(c2cc(C)cc(C)c2)S(=O)(=O)c2c(C)noc2C)cc1OC	47.4*	-10.1
Cc1ccccc1Cc1nc(-c2ccc(=O)[nH]c2)no1	-1.3	84.2*
O=C(CSc1c[nH]c2ccccc12)Nc1ccc2c(c1)OCO2	-10.7	7.6
O=C(Nc1cccc(S(=O)(=O)N2CCCC2)c1)c1ccc(OCc2ccccc2)cc1	2.9	26.1
O=C(Nc1ccccc1)N1CCCN(c2ccc([N+](=O)[O-])cn2)CC1	13.1	-4.3
